In PubChem BioAssay (EPA / NIEHS) one finds outcome and AC50 data, which are given here for three compounds.

Several values for one entry are separate records, joined by “and”; a condition that tells them apart may be missing. Equal entries are not always repeated. Some structures have more than one record in an assay (separate samples or runs), and their calls can disagree. Activity calls are given as the source filed them. How the source made its calls: active means hit-call score of the fitted dose curve at least 0.9, where 1 is the maximum; inactive means score below 0.9.

Common to all, as to settings: mRNA level, 48 h; actives raise or lower the signal
Read-out in assay [1]: Early growth response protein 1 (EGR1) transcription factor, EGR1 (gene 1958)
The assay is described as follows: LTEA_HepaRG_EGR1: Life Technologies and Expression Analysis (LTEA) Assay for Early growth response protein 1 (EGR1) transcription factor using HepaRG (AID 2283490). The essentials: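 HepaRG, 48 h exposure, 8-pt half-log series from 100 uM, 0.5% DMSO vehicle; EGR1 transcript by TaqMan qRT-PCR (Fluidigm array), housekeeping-normalized; bidirectional fit relative to DMSO baseline.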

Read-out in assay [2]: Ezrin (EZR), EZR (gene 7430)
The assay is described as follows: LTEA_HepaRG_EZR: Life Technologies and Expression Analysis (LTEA) Assay for Ezrin (EZR) using HepaRG (AID 2283491). The gist of the method:
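EZR transcript levels came from Fluidigm qRT-PCR and were normalized to three housekeeping genes after 48 h chemical exposure of HepaRG cells. Dosing used an 8-point half-log series with a 100 uM top concentration in 0.5% DMSO, tested in duplicate; both directions were fitted versus vehicle.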

Read-out in assay [3]: Cytochrome P450 3A7 (Homo sapiens) (UniProt P24462)
The assay is described as follows: LTEA_HepaRG_CYP3A7: Life Technologies and Expression Analysis (LTEA) Assay for CYP3A7 using HepaRG (AID 2283492). The essentials:
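Human HepaRG liver cells, 48 h post-plating, switched to serum-free induction medium and exposed in duplicate for 48 h. Dosing: 100 uM top, half-log dilutions, 8 points, 0.5% DMSO vehicle. Read-out: CYP3A7 mRNA, gain or loss fitted against DMSO baseline.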

Read-out in the next assay: CYP3A5 (gene 1577)
The assay is described as follows: LTEA_HepaRG_CYP3A5: Life Technologies and Expression Analysis (LTEA) Assay for CYP3A5 using HepaRG (AID 2283493). The gist of the method:
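Readout was CYP3A5 mRNA by qRT-PCR. HepaRG cultures were exposed for 48 h in serum-free induction medium to chemicals at up to 100 uM, and responses were fitted in both directions relative to DMSO vehicle.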

Read-out in assay [4]: Fatty Acid-Binding Protein 1 (FABP1), FABP1 (gene 2168)
The assay is described as follows: LTEA_HepaRG_FABP1: Life Technologies and Expression Analysis (LTEA) Assay for Fatty Acid-Binding Protein 1 (FABP1) using HepaRG (AID 2283494). The essentials: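 qRT-PCR readout of FABP1 transcript (normalized to three housekeeping genes) after 48 h chemical exposure of HepaRG cells; eight concentrations, half-log steps, max 100 uM, 0.5% DMSO vehicle; gain or loss fitted relative to DMSO baseline.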

Read-out in assay [5]: Cytochrome P450 4A22 (Homo sapiens) (UniProt Q5TCH4)
The assay is described as follows: LTEA_HepaRG_CYP4A22: Life Technologies and Expression Analysis (LTEA) Assay for Cytochrome P450 4A22 (CYP4A22) using HepaRG (AID 2283495). The essentials:
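Readout is CYP4A22 transcript induction or loss, quantified by qRT-PCR and normalized to ACTB, GAPDH and POLR2A. Human HepaRG cells receive test chemicals for 48 h at eight half-log concentrations from 100 uM in 0.5% DMSO.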

Read-out in assay [6]: Cytochrome P450 7A1 (Homo sapiens) (UniProt P22680)
The experiment in a line: LTEA_HepaRG_CYP7A1: Life Technologies and Expression Analysis (LTEA) Assay for Cytochrome P450 7A1 (CYP7A1) using HepaRG (AID 2283496). The essentials:
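Using 0.5% DMSO as vehicle and baseline, chemicals were tested in duplicate over an 8-point range from 100 uM on HepaRG cells for 48 h; qRT-PCR signals were normalised to ACTB, GAPDH and POLR2A.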

Read-out in assay [7]: Glutathione S-Transferase (GSTA2), GSTA2 (gene 2939)
The experiment in a line: LTEA_HepaRG_GSTA2: Life Technologies and Expression Analysis (LTEA) Assay for Glutathione S-Transferase (GSTA2) using HepaRG (AID 2283497). The essentials: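 qRT-PCR readout of GSTA2 transcript, normalized to three housekeeping genes, fitted bidirectionally against 0.5% DMSO baseline. Differentiated HepaRG cells received compound for 48 h at 8 concentrations (top 100 uM, half-log steps).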

Read-out in assay [8]: Glutamate-cysteine ligase catalytic (GCLC), GCLC (gene 2729)
The experiment in a line: LTEA_HepaRG_GCLC: Life Technologies and Expression Analysis (LTEA) Assay for Glutamate-cysteine ligase catalytic (GCLC) using HepaRG (AID 2283498). The essentials:
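HepaRG, 48 h exposure, 8-pt half-log series from 100 uM, 0.5% DMSO vehicle; TaqMan qRT-PCR for GCLC mRNA, housekeeping-normalized; bidirectional curve fit vs DMSO baseline.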

Read-out in assay [9]: Glutamate-cysteine ligase regulatory (GCLM), GCLM (gene 2730)
The assay is described as follows: LTEA_HepaRG_GCLM: Life Technologies and Expression Analysis (LTEA) Assay for Glutamate-cysteine ligase regulatory (GCLM) using HepaRG (AID 2283500). The gist of the method:
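In this multiplexed HepaRG gene-expression assay, GCLM mRNA change after 48 h treatment (8 concentrations, max 100 uM) was scored against DMSO by bidirectional curve fitting.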

Read-out in assay [10]: Glutathione S-transferase M3 (GSTM3), GSTM3 (gene 2947)
The experiment in a line: LTEA_HepaRG_GSTM3: Life Technologies and Expression Analysis (LTEA) Assay for Glutathione S-transferase M3 (GSTM3) using HepaRG (AID 2283501). The essentials: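 HepaRG, plated 48 h, then serum-free induction medium; test chemical 48 h, duplicate; 100 uM top, half-log x8, 0.5% DMSO. Read-out: GSTM3 mRNA (TaqMan qRT-PCR, Fluidigm array). Bidirectional fit vs DMSO.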

Read-out in assay [11]: Heat shock 70 kDa protein 1 (HSPA1A), gene 3303
The experiment in a line: LTEA_HepaRG_HSPA1A: Life Technologies and Expression Analysis (LTEA) Assay for Heat shock 70 kDa protein 1 (HSPA1A) using HepaRG (AID 2283502). The essentials: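 An oxidative-stress marker readout: HepaRG cells treated 48 h in duplicate with an eight-point series (highest 100 uM) had HSPA1A mRNA quantified by TaqMan qRT-PCR. Activity was fitted in both directions using 0.5% DMSO as baseline.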

Read-out in assay [12]: Hypoxia-inducible factor 1-alpha (Homo sapiens) (UniProt Q16665)
The experiment in a line: LTEA_HepaRG_HIF1A: Life Technologies and Expression Analysis (LTEA) Assay for Hypoxia-inducible factor 1 (HIF1A) Trancription factor using HepaRG (AID 2283503).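 Further: HIF1A transcript by TaqMan qRT-PCR normalized to ACTB GAPDH and POLR2A.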 The essentials:
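Gain- or loss-of-signal HIF1A mRNA changes are fitted against a DMSO baseline. HepaRG cultures receive eight concentrations, highest 100 uM, for 48 h in serum-free induction medium with 0.5% DMSO.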

Read-out in assay [13]: 3-Hydroxy-3-Methylglutaryl-CoA Synthase 2 (HMGCS2), HMGCS2 (gene 3158)
The assay is described as follows: LTEA_HepaRG_HMGCS2: Life Technologies and Expression Analysis (LTEA) Assay for 3-Hydroxy-3-Methylglutaryl-CoA Synthase 2 (HMGCS2) using HepaRG (AID 2283504). The essentials:
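HepaRG, plated 48 h then switched to serum-free induction media; cmpd 8-pt, max 100 uM, 1/2-log, 0.5% DMSO, n=2, 48 h. HMGCS2 mRNA by Fluidigm TaqMan qRT-PCR, ACTB/GAPDH/POLR2A norm; bidirectional fit vs DMSO.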

Read-out in the next assay: HGF (gene 3082)
The assay is described as follows: LTEA_HepaRG_HGF: Life Technologies and Expression Analysis (LTEA) Assay for Hepatocyte Growth Facto (HGF) using HepaRG (AID 2283505). The essentials: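 Read-out is HGF transcript level by qRT-PCR, normalized to three housekeeping genes, fitted bidirectionally against 0.5% DMSO vehicle. Human HepaRG cells received test chemicals for 48 h at up to 100 uM.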

Read-out in assay [14]: Insulin Like Growth Factor 1 (IGF1), IGF1 (gene 3479)
The assay is described as follows: LTEA_HepaRG_IGF1: Life Technologies and Expression Analysis (LTEA) Assay for Insulin Like Growth Factor 1 (IGF1) using HepaRG (AID 2283506). The gist of the method: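 Endpoint: IGF1 mRNA change by qRT-PCR, housekeeping-normalized, fitted bidirectionally relative to 0.5% DMSO vehicle. Human HepaRG cells were treated 48 h in serum-free induction medium, eight half-log concentrations topping at 100 uM.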

Read-out in assay [15]: Intercellular Adhesion Molecule 1 (ICAM1), ICAM1 (gene 3383)
The assay is described as follows: LTEA_HepaRG_ICAM1: Life Technologies and Expression Analysis (LTEA) Assay for Intercellular Adhesion Molecule 1 (ICAM1) using HepaRG (AID 2283507). The gist of the method:
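Readout is qRT-PCR mRNA level, normalized to three housekeeping genes and fitted bidirectionally against 0.5% DMSO vehicle. Human HepaRG cultures received compound for 48 h, top concentration 100 uM with half-log dilutions.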

Read-out in assay [16]: Interleukin 6 (IL6), IL6 (gene 3569)
The assay is described as follows: LTEA_HepaRG_IL6: Life Technologies and Expression Analysis (LTEA) Assay for Interleukin 6 (IL6) using HepaRG (AID 2283509). The essentials:
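qRT-PCR read-out of IL6 transcript, normalized to three housekeeping genes, after 48 h chemical exposure of HepaRG cells; 8-point half-log series, top 100 uM, 0.5% DMSO vehicle. Bidirectional curve fitting against DMSO baseline.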

Read-out in assay [17]: growth arrest and DNA damage 45 (GADD45G), GADD45G (gene 10912)
The experiment in a line: LTEA_HepaRG_GADD45G: Life Technologies and Expression Analysis (LTEA) Assay for growth arrest and DNA damage 45 (GADD45G) using HepaRG (AID 2283499). The gist of the method: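 Gain or loss of GADD45G mRNA, quantified by TaqMan qRT-PCR against three housekeeping genes, is fitted in both directions relative to 0.5% DMSO. Human HepaRG cultures receive test chemical for 48 h at up to 100 uM.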

Sequence of Hypoxia-inducible factor 1-alpha (Homo sapiens) (Q16665 whole entry, looked up): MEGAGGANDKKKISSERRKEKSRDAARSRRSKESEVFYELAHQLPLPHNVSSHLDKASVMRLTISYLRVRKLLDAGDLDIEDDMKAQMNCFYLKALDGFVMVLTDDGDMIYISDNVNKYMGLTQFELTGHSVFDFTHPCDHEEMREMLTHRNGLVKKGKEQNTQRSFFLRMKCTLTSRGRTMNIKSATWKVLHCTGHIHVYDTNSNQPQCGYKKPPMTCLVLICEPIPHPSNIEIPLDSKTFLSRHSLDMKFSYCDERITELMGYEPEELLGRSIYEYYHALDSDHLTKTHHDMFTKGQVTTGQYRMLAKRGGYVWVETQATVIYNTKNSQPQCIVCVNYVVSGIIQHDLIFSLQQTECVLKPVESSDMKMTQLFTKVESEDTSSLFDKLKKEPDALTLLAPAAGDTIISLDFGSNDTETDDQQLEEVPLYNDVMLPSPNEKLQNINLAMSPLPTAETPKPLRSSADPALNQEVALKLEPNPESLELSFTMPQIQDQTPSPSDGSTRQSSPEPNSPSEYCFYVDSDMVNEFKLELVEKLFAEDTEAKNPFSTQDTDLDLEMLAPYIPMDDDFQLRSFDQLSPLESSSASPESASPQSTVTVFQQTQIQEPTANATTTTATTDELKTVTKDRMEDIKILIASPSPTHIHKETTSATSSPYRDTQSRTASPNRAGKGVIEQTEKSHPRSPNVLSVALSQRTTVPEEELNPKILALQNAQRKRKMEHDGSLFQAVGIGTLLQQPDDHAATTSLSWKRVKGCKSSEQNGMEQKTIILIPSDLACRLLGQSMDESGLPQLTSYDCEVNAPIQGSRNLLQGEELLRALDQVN
Sequence of Cytochrome P450 3A7 (Homo sapiens) (P24462 whole entry, looked up): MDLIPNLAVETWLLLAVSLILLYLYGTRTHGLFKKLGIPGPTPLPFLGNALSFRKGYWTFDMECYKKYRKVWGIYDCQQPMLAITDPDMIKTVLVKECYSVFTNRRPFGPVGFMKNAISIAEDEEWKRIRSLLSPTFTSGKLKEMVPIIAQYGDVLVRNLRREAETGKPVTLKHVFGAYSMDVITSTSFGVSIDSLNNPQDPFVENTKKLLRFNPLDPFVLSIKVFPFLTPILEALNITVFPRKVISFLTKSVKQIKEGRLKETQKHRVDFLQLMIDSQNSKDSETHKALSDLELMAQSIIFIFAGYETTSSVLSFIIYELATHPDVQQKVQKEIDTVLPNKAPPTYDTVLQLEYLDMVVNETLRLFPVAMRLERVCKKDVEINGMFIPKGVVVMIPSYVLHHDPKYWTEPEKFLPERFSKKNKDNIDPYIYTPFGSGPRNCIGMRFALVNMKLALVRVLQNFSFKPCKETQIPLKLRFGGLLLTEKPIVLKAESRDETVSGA

As to `Oc1cc(Cl)ccc1Oc1ccc(Cl)cc1Cl`, the compound was called inactive (in assay [1]; in [2]; in [3]; with CYP3A5 (gene 1577); in assay [4]; in assay [5]). Further, the result in [6], in assay [7], in [8], in [9], in [10] and in assay [11] was inactive. Also, the compound was called inactive (in assay [12]; in [13]; in the assay with HGF (gene 3082); in [14]; in assay [15]; in assay [16]). In addition, the AC50 in the assay with CYP3A5 (gene 1577) is 51 µM (active); in assay [4] it was 88.9 µM (active); in [5] it was 51 µM (active) and 76.4 µM (active); in assay [6], 72.8 µM (active); in assay [7] it was 83.7 µM (active); in assay [9], 89.6 µM (active). Further, the AC50 was 79 µM (active) in [12]; 82.8 µM (active) in [13]; 51 µM (active) with HGF (gene 3082); 69 µM (active) in [14]; 81.3 µM (active) in [16].
Consider `CCCN(CCC)c1c([N+](=O)[O-])cc(C(F)(F)F)cc1[N+](=O)[O-]`, for which the call (in assay [1]; in [2]; in assay [3]; in the assay with CYP3A5 (gene 1577); in assay [4]; in assay [5]) was inactive. Besides, the compound was classed as inactive in assay [6], in assay [7], in assay [8], in assay [9], in [10] and in assay [11]. The compound was classed as inactive (in assay [12]; in assay [13]; with HGF (gene 3082); in assay [14]; in assay [15]; in assay [16]).
`CCCN(CCOc1c(Cl)cc(Cl)cc1Cl)C(=O)n1ccnc1`: the AC50 in assay [1] is 27.9 µM (active); in assay [2] it was 31.1 µM (active); in assay [3], 32.4 µM (active); in assay [4], 32.9 µM (active); in [5], 27.7 µM (active); in assay [6], 33.2 µM (active). The half-maximal activity concentration (AC50) in [7] was 31.8 µM (active); in [8] it was 12.4 µM (active); in assay [17], 13 µM (active); in assay [9], 13.4 µM (active); in [10], 78 µM (active); in assay [13] it was 29.7 µM (active). The concentration at half-maximal activity (AC50) in [14] is 24.4 µM (active); in [15], 50 µM (active); in assay [16] it was 36.5 µM (active). The call (with CYP3A5 (gene 1577); in assay [11]; in [12]; in the assay with HGF (gene 3082)) was inactive.

The term AC50 denotes the concentration at which the activity in the assay is half-maximal.
